PubChem BioAssay (NCI)
The panel holds about 83,000 compounds, 20% with a hit somewhere; the sample as a whole holds those more often.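 Treatment: one concentration, 48 hours, 96-well format. Scoring: percent growth, with anything below 10 considered active.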 Values without a mark were called inactive. The source made the active and inactive calls.

tested on: COLO 205 colon; assay: NCI-60 one-dose screen, 48 h (100 = growth as untreated, 0 = no growth, -100 = all killed); conditions: 10 µM unless noted

SMILES | growth
COc1ccc(-c2csc(N(C(=O)N3CCN(c4cc5c(cc4F)c(=O)c(C(=O)O)cn5C4CC4)CC3)c3ccccc3)n2)cc1 | 17.9%
O=Nc1c(-c2c(O)[nH]c3ncccc23)[nH]c2ccccc12 | 108%
CCN1CC(=O)N(/N=C2\C(=O)Nc3ccccc32)C1=S | 101%
O=C1CC(N2C(=O)/C(=C/C(Cl)=C\c3ccc([N+](=O)[O-])cc3)SC2=S)C(=O)N1c1ccc(Cl)cc1 (configuration not stated) | 4.01% (active)
CN(C)C1CCN(Cc2ccc(NC(=O)c3cncc(C#Cc4cnc(N)c5ncccc45)c3)cc2C(F)(F)F)CC1 | 69.6%
Cn1cc(-c2nonc2-c2c[nH]c3ccc(Br)cc23)c2cc(Br)ccc21 | 49.1%
C[C@@H]1CCC[C@H]1CC(N)C(=O)O (some centres not stated) | 116%
S=C(Nc1ccc(-c2nc(N3CCOCC3)c3cccn3n2)cc1)Nc1cccnc1 | 28%
O=C(CN1C(=O)CCC1=O)Nc1ncc(Cc2ccc(F)cc2)s1 | 113%
CN1CCN(C(=O)OCc2ccc3c(Cl)cc(Cl)c(O)c3n2)CC1 | 107%
O=C(O)[C@@H]1c2ccccc2-c2ccccc2[C@H]1C(=O)O | 106%
Clc1ccc(Sc2cnc(-c3ccccc3)o2)cc1 | 110%
C=C(C)[C@@H]1CC[C@]2(C(=O)NCC#CCN3CCN(C)CC3)CC[C@]3(C)[C@H](CC[C@@H]4[C@@](C)(CCC#N)[C@H](C(=C)C)CC[C@]43C)[C@@H]12 | 57.8%
Cc1ccc(/C=N/Nc2nc(Nc3ccccc3)nc(-n3nc(C)cc3C)n2)cc1 | 30.6%
COc1ccc(/C(C)=C(/c2ccc(OCCCN(C)C)cc2)c2ccc(OC(=O)Cc3ccccc3)cc2)cc1 | 76.1%
CCOC(=O)C1=C(NC)OCC1=O | 112%
C#CCOc1ccc2ncnc(Nc3cccc(NC(=O)C=C)c3)c2c1 | 87.5%
COc1cc(-n2cc(-c3cc(O)c(C/C=C(\C)CCC=C(C)C)c(O)c3)nn2)cc2c1O[C@]1(C)CC[C@@H](O)C(C)(C)[C@H]1C2 | 12.5%
N#C/C(=C\c1ccc(Br)cc1)n1nnc2ccc(F)cc21 | -12.9% (active)

SMILES | growth
CCN(CC)CCNC(=O)c1cn2ncnc(Oc3ccc(NC(=O)Nc4ccc(Cl)c(C(F)(F)F)c4)c(F)c3)c2c1C | -59.5% (active)
Cc1nc(N2CCOCC2)sc1S(N)(=O)=O | 104%
CC(=O)N(N=Nc1ccccc1)c1cccc2ccccc12 | 91.9%
Cc1ccc(-c2nc(N3CCNCC3)c3oc(-c4ccccc4)nc3n2)cc1 | -91.1% (active)
Cc1cc2c(O)c(-c3cc(Cl)ccc3Cl)c3sc(=O)oc3c2cc1C | 112%
N=C(N)c1ccc(-c2ccc(-c3cc(Cl)cc(Cl)c3)o2)o1 | -81.7% (active)
CC1=Nc2cnc(Nc3ccc(OCCN4CCCCC4)cc3)nc2Nc2ccccc21 | 63.7%
Cc1cccnc1NC(=S)Nc1ncccc1C | 116%
CN1C(=O)/C(=C/c2ccc(C(=O)Nc3ncc(Cc4ccc(Cl)cc4)s3)cc2)SC1=S | 80.3%
COc1ccc(-c2nnc3n(C)c(=O)c4ccccc4n23)cc1N | -22.2% (active)
CC1=C(CCC(C)N(C)Cc2ccc(OCCCN3CCCC3)cc2)C(C)(C)CCC1 (configuration not stated) | -78.8% (active)
CCCc1cc(NC)nc(S(=O)(=O)CC)n1 | 120%
Cc1cccc(Cl)c1NC(=O)c1ccc2nc(NC(=O)NCCN(C)C)sc2c1 | 45.1%
O=c1oc2ccccc2cc1C1=NN=C(SCc2ccccc2)SC1 | 113%
CC1(c2ccccc2O)NN=C(/N=C/c2cccc([N+](=O)[O-])c2)N1C(Cc1c[nH]c2ccccc12)C(=O)O (configuration not stated) | 84%
Cc1ccc(CNc2ccc(Cl)cc2NCc2ccc(C)c(O)c2)cc1O | 90.2%
NC(=O)c1c(NC(=O)c2ccccc2)sc2c1CCC(=O)C2 | -49.9% (active)
CCn1c(=S)sc2c(Nc3ccc(F)cc3)nc(-c3cccnc3)nc21 | 72.5%

tested on: DU-145 prostate; assay: as above; conditions: 10 µM unless noted

SMILES | growth
O=C(NNC(=O)c1ccc(-n2cc(-c3ccccc3)nn2)cc1)Nc1ccccc1 | 106%
COc1ccc(-c2csc(N(C(=O)N3CCN(c4cc5c(cc4F)c(=O)c(C(=O)O)cn5C4CC4)CC3)c3ccccc3)n2)cc1 | 17.6%
O=Nc1c(-c2c(O)[nH]c3ncccc23)[nH]c2ccccc12 | 62.2%
CCN1CC(=O)N(/N=C2\C(=O)Nc3ccccc32)C1=S | 112%
O=C1CC(N2C(=O)/C(=C/C(Cl)=C\c3ccc([N+](=O)[O-])cc3)SC2=S)C(=O)N1c1ccc(Cl)cc1 (configuration not stated) | 22.4%
CN(C)C1CCN(Cc2ccc(NC(=O)c3cncc(C#Cc4cnc(N)c5ncccc45)c3)cc2C(F)(F)F)CC1 | 64.1%
Cn1cc(-c2nonc2-c2c[nH]c3ccc(Br)cc23)c2cc(Br)ccc21 | 23.2%
C[C@@H]1CCC[C@H]1CC(N)C(=O)O (some centres not stated) | 106%
S=C(Nc1ccc(-c2nc(N3CCOCC3)c3cccn3n2)cc1)Nc1cccnc1 | 18.6%
O=C(CN1C(=O)CCC1=O)Nc1ncc(Cc2ccc(F)cc2)s1 | 106%
CN1CCN(C(=O)OCc2ccc3c(Cl)cc(Cl)c(O)c3n2)CC1 | 56.3%
O=C(O)[C@@H]1c2ccccc2-c2ccccc2[C@H]1C(=O)O | 115%
Clc1ccc(Sc2cnc(-c3ccccc3)o2)cc1 | 104%
C=C(C)[C@@H]1CC[C@]2(C(=O)NCC#CCN3CCN(C)CC3)CC[C@]3(C)[C@H](CC[C@@H]4[C@@](C)(CCC#N)[C@H](C(=C)C)CC[C@]43C)[C@@H]12 | 57.5%
Cc1ccc(/C=N/Nc2nc(Nc3ccccc3)nc(-n3nc(C)cc3C)n2)cc1 | 40.9%
COc1ccc(/C(C)=C(/c2ccc(OCCCN(C)C)cc2)c2ccc(OC(=O)Cc3ccccc3)cc2)cc1 | 94.2%
CCOC(=O)C1=C(NC)OCC1=O | 110%
C#CCOc1ccc2ncnc(Nc3cccc(NC(=O)C=C)c3)c2c1 | 54%
COc1cc(-n2cc(-c3cc(O)c(C/C=C(\C)CCC=C(C)C)c(O)c3)nn2)cc2c1O[C@]1(C)CC[C@@H](O)C(C)(C)[C@H]1C2 | 30.6%
N#C/C(=C\c1ccc(Br)cc1)n1nnc2ccc(F)cc21 | 15.3%

SMILES | growth
CCN(CC)CCNC(=O)c1cn2ncnc(Oc3ccc(NC(=O)Nc4ccc(Cl)c(C(F)(F)F)c4)c(F)c3)c2c1C | 8.01% (active)
Cc1nc(N2CCOCC2)sc1S(N)(=O)=O | 105%
CC(=O)N(N=Nc1ccccc1)c1cccc2ccccc12 | 9.87% (active)
Cc1ccc(-c2nc(N3CCNCC3)c3oc(-c4ccccc4)nc3n2)cc1 | -93.1% (active)
Cc1cc2c(O)c(-c3cc(Cl)ccc3Cl)c3sc(=O)oc3c2cc1C | 69.5%
N=C(N)c1ccc(-c2ccc(-c3cc(Cl)cc(Cl)c3)o2)o1 | -87.7% (active)
CC1=Nc2cnc(Nc3ccc(OCCN4CCCCC4)cc3)nc2Nc2ccccc21 | 57.8%
Cc1cccnc1NC(=S)Nc1ncccc1C | 113%
CN1C(=O)/C(=C/c2ccc(C(=O)Nc3ncc(Cc4ccc(Cl)cc4)s3)cc2)SC1=S | 47.1%
COc1ccc(-c2nnc3n(C)c(=O)c4ccccc4n23)cc1N | 33.3%
CC1=C(CCC(C)N(C)Cc2ccc(OCCCN3CCCC3)cc2)C(C)(C)CCC1 (configuration not stated) | 65.3%
CCCc1cc(NC)nc(S(=O)(=O)CC)n1 | 109%
Cc1cccc(Cl)c1NC(=O)c1ccc2nc(NC(=O)NCCN(C)C)sc2c1 | 104%
O=c1oc2ccccc2cc1C1=NN=C(SCc2ccccc2)SC1 | 100%
CC1(c2ccccc2O)NN=C(/N=C/c2cccc([N+](=O)[O-])c2)N1C(Cc1c[nH]c2ccccc12)C(=O)O (configuration not stated) | 114%
CC(O)c1cnc(/C=C2\SC(=S)N(Cc3ccccc3)C2=O)s1 (configuration not stated) | 53.2%
Cc1ccc(CNc2ccc(Cl)cc2NCc2ccc(C)c(O)c2)cc1O | 23.4%
NC(=O)c1c(NC(=O)c2ccccc2)sc2c1CCC(=O)C2 | 35%
CCn1c(=S)sc2c(Nc3ccc(F)cc3)nc(-c3cccnc3)nc21 | 77.5%
COc1cc(C(=O)n2nc(N3CCN(C)CC3)c3cc(N)ccc32)cc(OC)c1OC | 22.5%
